Screens deposited in PubChem BioAssay by National Center for Advancing Translational Sciences (NCATS).
GLP-1R agonist: agonists of human GLP-1 receptor; P43220; HEK293 GLP-1R CRE-luciferase, luminescence, 4-6 h; cells express a hypersensitive GLP-1R form; Potency, µM (series often up to 45.6 µM), usual class: activators; 380,000 compounds, 0.007% hits; AID 624172
Target sequence (P43220 whole entry, looked up): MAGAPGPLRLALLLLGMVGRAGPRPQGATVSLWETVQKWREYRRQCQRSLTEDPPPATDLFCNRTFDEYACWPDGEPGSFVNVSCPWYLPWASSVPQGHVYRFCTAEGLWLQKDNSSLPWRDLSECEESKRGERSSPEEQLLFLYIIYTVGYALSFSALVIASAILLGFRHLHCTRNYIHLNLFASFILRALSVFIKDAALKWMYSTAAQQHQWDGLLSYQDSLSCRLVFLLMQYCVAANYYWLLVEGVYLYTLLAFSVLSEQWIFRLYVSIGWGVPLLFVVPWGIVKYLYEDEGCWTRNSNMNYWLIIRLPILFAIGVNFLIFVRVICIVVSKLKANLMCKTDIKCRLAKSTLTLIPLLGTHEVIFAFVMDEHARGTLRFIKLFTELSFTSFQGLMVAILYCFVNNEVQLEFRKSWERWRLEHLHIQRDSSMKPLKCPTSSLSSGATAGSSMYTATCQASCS
HEK293 tox: cytotoxicity counter-screen for GLP-1 receptor inverse agonists. HEK293 cAMP-luciferase reporter cells, luminescence, 24 h. Potency, µM (doses to about 38.3 µM), usual class: inhibitors. 410,000 compounds, 0.13% hits;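 also: loss of luciferase light is scored as toxicity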
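To flag toxic compounds, the library was rerun on cells for 24 hr at 37 deg C and 5% CO2. Viability-linked luminescence was captured 12 min after adding luciferase detection reagent.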
uPA generation: cell surface uPA generation inhibition. Potency, µM (series often up to 38.3 µM), actives largely listed as inhibitors. 330,000 compounds, 0.31% hits. cell surface uPA generation assay, qHTS; active = well fitted inhibition curve with a large enough effect; inconclusive = small, poorly fitted or top-dose-only effect; inactive = no such curve, though single readings can be large or run the other way; tested in mouse RAW 264.7 cells; also: nearly all actives have a fitted effect of over 55% in size
Mm-Cpn inhibitor: blocks the Methanococcus maripaludis chaperonin Mm-Cpn | purified Mm-Cpn ATPase, ADP Transcreener TR-FRET | Potency, µM (doses to about 76.9 µM), usual class: inhibitors | 330,000 compounds, 0.031% hits | AID 504842; also: nearly all actives have a fitted effect of over 80% in size
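25 nM Mm-CPN + cpd, 10 min 37°C; + 10 uM ATP, 30 min 37°C; buffer 30 mM Tris pH 7.4, 100 mM KCl, 5 mM MgCl2, 1 mM DTT; Transcreener ADP HTRF detection 30 min RT.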
CCT modulator: cytosolic chaperonin activity modulation | purified chaperonin ATPase assay, HTRF ADP detection, 30 min | activity change, % (test concentration not listed), hits read low | 360,000 compounds, 0.3% hits; in the data active = activity change below about -30%
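TRiC (40 or 20 nM final, by batch activity) in 30 mM Tris pH 7.4, 100 mM KCl, 5 mM MgCl2, 1 mM DTT was treated with compound at 76 uM single dose, then 10 uM ATP, 30 min at 37 °C. ADP was read by HTRF Transcreener.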
GLP1R inv ag: GLP-1 receptor (human) inverse agonism; HEK293 GLP-1R CRE-luciferase, luminescence, 24 h; GLP-1R form is constitutively active; Potency, µM (doses to about 38.3 µM), hits mostly inhibitors; 410,000 compounds, 1.6% hits; AID 624417; also: nearly all actives have a fitted effect of over 55% in size
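Readout was luciferase luminescence, measured 12 min after detection reagent at room temperature. Beforehand, GLP-1R reporter HEK293 cells had sat 12 h, then received compounds for 24 hr at 37 deg C.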
Each line names hits and unclear results; the compound was inactive in the other large screens. This is a sample that favours compounds with a hit; in the whole collection about 2.2% have one here. Unless noted, calls follow the shape of the dose curve; as a rule, active = well fitted curve in the direction sought with a large enough effect; inconclusive = small, poorly fitted or top-dose-only effect, or another doubt; inactive = no such curve, though single readings can be large; an effect the other way counts as inactive or inconclusive.

COC(=O)C1=C(c2ccc(F)cc2OCc2ccccc2)C[C@@H]2CC[C@H]1N2C(=O)NCCc1ccc(F)cc1	uPA generation inconclusive, GLP1R inv ag 7.08µM
Cc1cc(OC(=O)N(C)C)nc(SCc2c(Cl)cccc2Cl)n1	uPA generation inconclusive, GLP1R inv ag 10µM
CCN(CC)C(=O)c1ccc(NC(=O)c2cn(-c3ccccc3)nc2-c2ccc(OC)cc2)cc1	GLP1R inv ag 4.47µM
O=C1C2C3CCC(C3)C2C(=O)N1c1ccc(OS(=O)(=O)c2ccccc2)cc1 (stereo unspecified)	GLP1R inv ag 3.16µM
COC(=O)C1=C(c2ccc(OC(F)(F)F)cc2)C[C@@H]2CC[C@H]1N2C(=O)NCc1cccc2ccccc12	uPA generation inconclusive, GLP1R inv ag 7.94µM
Cc1ccc2[nH]c(C(=O)N/N=C/c3ccccc3O)c(C)c2c1	uPA generation 3.55µM, GLP1R inv ag inconclusive
COC1=CC(=O)OC(CCc2ccc3c(c2)OCO3)C1 (stereo unspecified)	CCT modulator -31.7 (no result: Mm-Cpn inhibitor)
COC(=O)C1=C(c2ccc3ccccc3c2)C[C@@H]2CC[C@H]1N2C(=O)NCc1ccc(C(F)(F)F)cc1	uPA generation 11.2µM, GLP1R inv ag inconclusive
O=C1NC[C@H](c2ccccc2)OC(=O)[C@H](Cc2ccc(F)cc2)C/C=C\C[C@H]1CC(=O)N(CCO)Cc1ccccc1	GLP1R inv ag 5.62µM
Cc1c(C(=O)NN)[nH]c2ccc([N+](=O)[O-])cc12	HEK293 tox inconclusive, GLP1R inv ag inconclusive
COC(=O)C1=C(c2ccc(OCc3ccccc3)cc2)C[C@@H]2CC[C@H]1N2C(=O)NCCN1CCOCC1	none
CCOc1cc(CNCCc2c[nH]c3ccccc23)cc(Cl)c1OCC	HEK293 tox inconclusive, GLP1R inv ag 11.2µM
CC1CN(c2nc(-c3ccc(Br)cc3)nnc2-c2ccccc2)CC(C)N1 (stereo unspecified)	HEK293 tox inconclusive, GLP1R inv ag 2.82µM
COC(=O)C1=C(c2ccc(F)cc2OCc2ccccc2)C[C@@H]2CC[C@H]1N2C(=O)NCc1ccc(N(C)C)cc1	uPA generation inconclusive, GLP1R inv ag 10µM
CC1=CC2=NC(=O)/C(=C\c3cccn3CCOc3cc(C)ccc3C)C(=N)N2O1	HEK293 tox inconclusive, GLP1R inv ag inconclusive
CCC(=O)O[C@@](Cc1ccccc1)(c1ccccc1)[C@H](C)CN(C)C	none (no result: HEK293 tox, uPA generation, Mm-Cpn inhibitor, CCT modulator, GLP1R inv ag)
Nc1ccc2c(c1)C(=O)C(=O)c1ccccc1-2	HEK293 tox 3.55µM, Mm-Cpn inhibitor inconclusive, GLP1R inv ag inconclusive
CC/C(=C(\c1ccc(O)cc1)c1ccc(OCCN(C)C)cc1)c1ccccc1	uPA generation inconclusive, GLP1R inv ag inconclusive
O=C1c2ccccc2C(=O)c2ccccc21	none (no result: HEK293 tox, uPA generation, Mm-Cpn inhibitor, CCT modulator, GLP1R inv ag)
O=C1CN=C(c2ccccc2)c2c(sc3c2CCCC3)N1	uPA generation 4.47µM, GLP1R inv ag inconclusive
CC[C@@]1(c2ccccc2OC)ON(c2ccccc2C(F)(F)F)C1=O	uPA generation inconclusive
CCOC(=O)C1CCCN(c2ccc([N+](=O)[O-])c3nonc23)C1 (stereo unspecified)	GLP-1R agonist inconclusive, HEK293 tox 10µM
CCOC(=O)C(O)(c1ccc(NC(=S)NC(=O)c2ccc(Cl)cc2Cl)c(C)c1)C(F)(F)F (stereo unspecified)	HEK293 tox inconclusive, GLP1R inv ag 3.98µM
C=CCC1=C(C)C(OC(=O)C2C(C=C(C)C)C2(C)C)CC1=O (stereo unspecified)	none (no result: HEK293 tox, uPA generation, Mm-Cpn inhibitor, CCT modulator, GLP1R inv ag)
NCC(=O)c1ccccc1	none (no result: Mm-Cpn inhibitor)
COC(=O)C1=C(c2ccc(OC(F)(F)F)cc2)C[C@@H]2CC[C@H]1N2C(=O)NC1CCCCC1	GLP1R inv ag 12.6µM
COc1ccc(CCNC(=O)c2ccc3c(c2)N=C(C)c2cc(C)ccc2S3)cc1OC	GLP1R inv ag inconclusive (no result: uPA generation, Mm-Cpn inhibitor, CCT modulator)
Cc1ccc(N(CCC#N)C(=O)CCl)cc1C	HEK293 tox inconclusive, GLP1R inv ag 2.82µM
Cc1cccc(N2C(=O)CSC23C(=O)N(CC(=O)Nc2cccc(Cl)c2)c2ccccc23)c1 (stereo unspecified)	GLP1R inv ag inconclusive (no result: uPA generation, Mm-Cpn inhibitor, CCT modulator)
COc1ccc([C@H]2CC(=O)C=C(/C=C/Cc3ccccc3)C2)cc1	uPA generation inconclusive, GLP1R inv ag inconclusive
Cc1nc(N2N=C3/C(=C/c4ccc(F)cc4)CCCC3C2c2ccc(F)cc2)sc1C(=O)N(C)C (stereo unspecified)	GLP1R inv ag 10µM
COc1cc(/C=C(/C)[N+](=O)[O-])ccc1OCc1ccccc1Cl	HEK293 tox inconclusive, CCT modulator -30.7, GLP1R inv ag 7.08µM
CCOP(=O)(CCP(=O)(OCC)OCC)OCC.C[CH2][Sn]([Cl])([Cl])[CH2]C	HEK293 tox 12.6µM, GLP1R inv ag inconclusive (no result: Mm-Cpn inhibitor)
COc1ccc(S(=O)(=O)N2CCN(C(=O)c3ccc(COc4ccccc4)o3)CC2)cc1	GLP1R inv ag inconclusive (no result: uPA generation, Mm-Cpn inhibitor)
COc1cc(C=C2C(=O)NC(=O)NC2=O)ccc1OCc1ccc([N+](=O)[O-])cc1	none
O=C(CCl)Nc1cc(SCC(O)CO)cc([N+](=O)[O-])c1 (stereo unspecified)	HEK293 tox 3.98µM, GLP1R inv ag inconclusive
COC(=O)C1=C(c2ccc(OC(F)(F)F)cc2)C[C@@H]2CC[C@H]1N2C(=O)NCc1ccc(F)cc1	GLP1R inv ag inconclusive
COC(=O)C1=C(c2ccc(OCc3ccccc3)cc2)C[C@@H]2CC[C@H]1N2C(=O)NC1CCN(Cc2ccccc2)CC1	HEK293 tox inconclusive, uPA generation inconclusive, GLP1R inv ag 7.94µM
COc1cc(-c2cccc([C@H]3[C@@H]4C=CC[C@@H](C)[C@@H]4C(=O)N3Cc3ccccc3)c2)cc(OC)c1OC	uPA generation inconclusive, GLP1R inv ag inconclusive
CCN(CC)CCOc1ccc(/C(=C(/Cl)c2ccccc2)c2ccccc2)cc1	HEK293 tox inconclusive, Mm-Cpn inhibitor inconclusive, GLP1R inv ag 11.2µM
CCc1ccc(NC(=O)c2ccc3oc(=O)n(Cc4ccccc4)c3c2)cc1	GLP1R inv ag inconclusive (no result: GLP-1R agonist, uPA generation, Mm-Cpn inhibitor, CCT modulator)
COC(=O)C1=C(c2cccc(OCc3ccccc3)c2)C[C@@H]2CC[C@H]1N2C(=O)NCc1ccccc1C(F)(F)F	GLP1R inv ag 3.98µM
C=C(C(=O)c1ccccc1)C(C)CC(=O)c1ccccc1 (stereo unspecified)	HEK293 tox inconclusive, GLP1R inv ag 8.91µM
COCCNCCOc1ccc(C(C)(C)c2ccccc2)cc1	GLP1R inv ag 10µM
O=C1CN=C(c2cccs2)c2c(sc3c2CCCC3)N1	none (no result: uPA generation)
O=C(Nc1cc([N+](=O)[O-])ccc1C(=O)Nc1cccnc1)c1ccccc1	HEK293 tox inconclusive
Cc1cc(OC(=O)N(C)C)n(-c2ccccc2)n1	none
COC(=O)C1=C(c2ccc(OC(F)(F)F)cc2)C[C@@H]2CC[C@H]1N2C(=O)NC1Cc2ccccc2C1	none
